Measured values: the supplement of paper PMC6992640
± gives the standard deviation of the averaged measurements.

Legend:
Assay in all cases: cell viability (% of vehicle); higher = less cytotoxic
Conditions in all cases: 10 µM; 72 h
HCI01 = system: HCI01 (cells of a triple-negative basal-like breast cancer xenograft)
HCI03 = system: HCI03 (cells of an ER-positive luminal breast cancer xenograft)
HCI09 = system: HCI09 (cells of a triple-negative luminal androgen receptor type breast cancer xenograft)
HCI11 = system: HCI11 (cells of an ER-positive luminal breast cancer xenograft)
HCI13 = system: HCI13 (cells of an ER-positive luminal breast cancer xenograft)
HCI16 = system: HCI16 (cells of a triple-negative basal-like breast cancer xenograft)
UCD52 = system: UCD52 (cells of a triple-negative basal-like breast cancer xenograft)
WHIM2 = system: WHIM2 (cells of a triple-negative basal-like breast cancer xenograft)
WHIM30 = system: WHIM30 (cells of a triple-negative basal-like breast cancer xenograft)
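Note: PDX cells carrying CMV promoter-driven luciferase, viability read as total photon flux per second by IVIS imaging following D-luciferin, vehicle control 0.1% DMSO.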

Compound | cell viability (HCI01) | cell viability (HCI03) | cell viability (HCI09) | cell viability (HCI11) | cell viability (HCI13) | cell viability (HCI16) | cell viability (UCD52) | cell viability (WHIM2) | cell viability (WHIM30)
CC(=O)O.CC(=O)O.CCC(C)CC(C)CCCCCCCCC(=O)NC1CC(O)C(NCCN)NC(=O)C2C(O)CCN2C(=O)C(C(O)CCN)NC(=O)C(C(O)C(O)c2ccc(O)cc2)NC(=O)C2CC(O)CN2C(=O)C(C(C)O)NC1=O (centres undefined) [Caspofungin Acetate] | 58.7 ± 28 | 115 | 84.5 ± 9.6 | 84.4 | 88 ± 5.7 | 115 | 71.4 ± 2.7 | 94.1 ± 40 | 119 ± 2.4
CO[C@H]1/C=C/O[C@@]2(C)Oc3c(C)c(O)c4c(c3C2=O)C2=NC3(CCN(CC(C)C)CC3)NC2=C(NC(=O)/C(C)=C\C=C\[C@H](C)[C@H](O)[C@@H](C)[C@@H](O)[C@@H](C)[C@H](OC(C)=O)[C@@H]1C)C4=O [Rifabutin] | 56.1 ± 34 | 116 | 57.3 ± 27 | 83.2 | 113 ± 16 | 121 | 81.2 ± 1.8 | 79.1 ± 27 | 143 ± 7.7
CN1C[C@@H]2c3ccccc3Oc3ccc(Cl)cc3[C@H]2C1.O=C(O)/C=C/C(=O)O [Asenapine] | 91.9 ± 7 | 93 | 68.9 ± 5.4 | 93.7 | 72.7 ± 4.8 | 121 | 71 ± 5.6 | 79.5 ± 14 | 114 ± 25
Cl.O=C1CC2(CCCC2)CC(=O)N1CCCCN1CCN(c2ncccn2)CC1 [Buspirone HCl] | 110 ± 16 | 95.5 | 91.3 ± 8.6 | 101 | 76.7 ± 2 | 119 | 106 ± 3.5 | 104.3 ± 0.12 | 90.4 ± 8.1
CC(C)CN(CC(O)C(Cc1ccccc1)NC(=O)OC1CCOC1)S(=O)(=O)c1ccc(N)cc1 (centres undefined) [Amprenavir (agenerase)] | 96.3 ± 11 | 99.1 | 85.6 ± 4.6 | 104 | 103 ± 7.5 | 115 | 56.8 ± 3.1 | 78.8 ± 8.7 | 112 ± 25
CS(=O)(=O)c1ccc(C(O)C(CO)NC(=O)C(Cl)Cl)cc1 (centres undefined) [Thiamphenicol] | 109 ± 26 | 104 | 85.8 ± 3.5 | 82.9 | 64.4 ± 4.1 | 103 | 84.7 ± 13 | 107 ± 29 | 122 ± 6.1
CCC(=O)NCCC1CCc2ccc3c(c21)CCO3 (centres undefined) [Ramelteon] | 98.9 ± 7 | 113 | 94 ± 8.3 | 93 | 94 ± 20 | 81.6 | 80.6 ± 1.4 | 80.7 ± 9.9 | 103 ± 3.4
CC1(C(=O)[O-])CCC2(C)CCC3(C)C(=CC(=O)C4C5(C)CCC(OC(=O)CCC(=O)[O-])C(C)(C)C5CCC43C)C2C1.[Na+].[Na+] (centres undefined) [Carbenoxolone disodium] | 84.3 ± 8 | 122 | 89.2 ± 4.5 | 103 | 129 ± 87 | 108 | 82.3 ± 1.7 | 108 ± 11 | 97.9 ± 2.5
O=C(O)c1ccc2ccccc2c1O.OCc1cc(C(O)CNCCCCCCOCCCCc2ccccc2)ccc1O (centres undefined) [Salmeterol xinafoate] | 86 ± 1.1 | 92.5 | 57.3 ± 8 | 75.2 | 88.6 ± 9.6 | 76.1 | 62.1 ± 0.9 | 66.7 ± 13 | 107 ± 20
CC(C)NCC(O)COc1ccc(CCOCC2CC2)cc1.Cl (centres undefined) [Levobetaxolol HCl] | 125 ± 30 | 104 | 112 ± 18 | 105 | 145 ± 15 | 127 | 109 ± 18 | 96.8 ± 13 | 114 ± 14
CO/C(O)=N/[C@H](C(=O)N1CC2(CC2)C[C@H]1c1ncc(-c2ccc3c(c2)C(F)(F)c2cc(-c4ccc5nc([C@@H]6[C@H]7CC[C@H](C7)N6C(=O)[C@@H](/N=C(\O)OC)C(C)C)[nH]c5c4)ccc2-3)[nH]1)C(C)C [Ledipasvir] | 103 ± 1.7 | 94.4 | 55.6 ± 3.8 | 80.6 | 99 ± 8.5 | 72.3 | 73.6 ± 4.1 | 64.9 ± 9.5 | 104 ± 1.1
CNCC(O)c1ccc(O)c(O)c1.O=C(O)C(O)C(O)C(=O)O (centres undefined) [Epinephrine Bitartrate] | 90.1 ± 26 | 96.3 | 89 ± 23 | 90.8 | 71.7 ± 3.3 | 96.7 | 100 ± 8.4 | 67.4 ± 26 | 110.2 ± 1.1
Cc1nccn1CC1CCc2c(c3ccccc3n2C)C1=O.Cl.O.O (centres undefined) [Ondansetron hydrochloride dihydrate] | 101 ± 12 | 82.1 | 117 ± 49 | 107 | 143 ± 6 | 106 | 83.84 ± 0.49 | 88.3 ± 12 | 68.2 ± 14
CCNC(=O)CCCC=CCC1C(O)CC(O)C1C=CC(O)CCc1ccccc1 (centres undefined) [Bimatoprost] | 80.9 ± 64 | 154 | 91.9 ± 22 | 97.5 | 118 ± 6.7 | 144 | 86.2 ± 4.6 | 98.4 ± 23 | 148 ± 9.5
Cl.NCCS [Cysteamine HCl] | 112 ± 4.3 | 112 | 93.4 ± 4.4 | 95.8 | 79.5 ± 5.4 | 108 | 92.8 ± 18 | 102.7 ± 1 | 102 ± 7
Cc1c(-c2ccccc2)oc2c(C(=O)OCCN3CCCCC3)cccc2c1=O.Cl [Flavoxate hydrochloride] | 87 ± 21 | 123 | 115.8 ± 0.74 | 90.9 | 128 ± 27 | 119 | 99.5 ± 2 | 88.5 ± 24 | 107 ± 9.2
CCCCOc1ccc(OCCCN2CCOCC2)cc1.Cl [Pramoxine HCl] | 137.9 ± 0.65 | 103 | 92.4 ± 8.4 | 112 | 83.5 ± 24 | 116 | 79.6 ± 6 | 166 ± 12 | 133 ± 23
Cc1cc(C(C)(C)C)cc(C)c1CC1=NCCN1.Cl [Xylometazoline HCl] | 74.9 ± 49 | 114 | 103 ± 40 | 89.9 | 136 ± 29 | 106 | 83.9 ± 1.7 | 110 ± 3.6 | 158 ± 12

Compound | cell viability (HCI01) | cell viability (HCI03) | cell viability (HCI09) | cell viability (HCI11) | cell viability (HCI13) | cell viability (HCI16) | cell viability (UCD52) | cell viability (WHIM2) | cell viability (WHIM30)
Clc1ccc2c(c1)C(N1CCNCC1)=Nc1ccccc1O2 [Amoxapine] | 96.5 ± 15 | 104 | 87.5 ± 8.7 | 85 | 88 ± 2.5 | 94.9 | 100 ± 40 | 91.7 ± 7.3 | 197 ± 18
CN(CC=CC#CC(C)(C)C)Cc1cccc2ccccc12 [Terbinafine] | 105 ± 5.9 | 114 | 136 ± 70 | 108 | 111 ± 26 | 139 | 106 ± 3 | 73.1 ± 24 | 117 ± 3.4
O=C(O)C=CC(=O)O.OCCOCCN1CCN(C2=Nc3ccccc3Sc3ccccc32)CC1.OCCOCCN1CCN(C2=Nc3ccccc3Sc3ccccc32)CC1 [Quetiapine Fumarate] | 186 ± 14 | 91.6 | 81.6 ± 5.6 | 123 | 83 ± 0.84 | 163 | 78.8 ± 2 | 128 ± 7 | 154 ± 6.5
Cl.O=C1Cc2cc(CCN3CCN(c4nsc5ccccc45)CC3)c(Cl)cc2N1 [Ziprasidone HCl] | 45.7 ± 12 | 78.6 | 33.8 ± 21 | 57.8 | 45.9 ± 5.8 | 46.5 | 130 ± 9.5 | 38.1 ± 5.7 | 123 ± 11
Nc1nc(F)nc2c1ncn2C1OC(CO)C(O)C1O (centres undefined) [Fludarabine] | 131 ± 27 | 134 | 103 ± 10 | 116 | 165 ± 10 | 171 | 105 ± 4 | 106 ± 2 | 121 ± 8.2
CCN(CC)CCOC(=O)C(c1ccccc1)c1ccccc1.Cl [Adiphenine HCl] | 93.1 ± 17 | 129 | 99.2 ± 22 | 94.9 | 57.1 ± 3.2 | 110 | 92.2 ± 7.6 | 92.4 ± 9.5 | 117 ± 17
CC(C)(O/N=C(\C(=O)N[C@@H]1C(=O)N2C(C(=O)[O-])=C(C[n+]3ccccc3)CS[C@H]12)c1csc(N)n1)C(=O)O [Ceftazidime] | 101 ± 17 | 98.6 | 97.7 ± 0.81 | 81.6 | 119 ± 8.4 | 149 | 120 ± 15 | 120 ± 3.6 | 99.7 ± 8.2
CNC(=O)C(NC(=O)C(CC(C)C)C(O)C(=O)NO)C(C)(C)C (centres undefined) [Marimastat] | 138 ± 9.7 | 111 | 78.3 ± 3 | 118 | 72.6 ± 8.9 | 127 | 101 ± 16 | 105 ± 10 | 117 ± 13
CC(=O)Oc1cc2c(s1)CCN(C(C(=O)C1CC1)c1ccccc1F)C2 (centres undefined) [Prasugrel] | 76.6 ± 67 | 164 | 114 ± 4.9 | 120 | 81.6 ± 18 | 122 | 113 ± 20 | 102 ± 28 | 112 ± 16
N=C(NCCCCCCNC(=N)NC(=N)Nc1ccc(Cl)cc1)NC(=N)Nc1ccc(Cl)cc1 [Chlorhexidine digluconate] | 77.9 ± 12 | 118 | 60.1 ± 19 | 76 | 68.6 ± 2 | 112 | 98.5 ± 24 | 48.8 ± 1.5 | 103 ± 6
CN(C)CCOC(c1ccccc1)c1ccccc1.Cl [Diphenhydramine HCl] | 109 ± 18 | 123 | 87 ± 2.5 | 90.8 | 74 ± 3.2 | 118 | 84.2 ± 6.5 | 107 ± 32 | 116 ± 28
CN(C)CCC=C1c2ccccc2CCc2ccccc21.Cl [Amitriptyline HCl] | 103 ± 18 | 99.2 | 87.6 ± 6.1 | 83.2 | 105 ± 9.9 | 135 | 74.5 ± 4.4 | 100 ± 1.1 | 114 ± 2.5
Cl.Clc1cccc(Cl)c1NC1=NCCN1 [Clonidine HCl] | 132 ± 6.9 | 127 | 99 ± 9 | 114 | 111 ± 6.8 | 135 | 94.9 ± 3.3 | 104 ± 15 | 124.6 ± 0.22
CCCCOc1cc(C(=O)NCCN(CC)CC)c2ccccc2n1 [Dibucaine] | 94.3 ± 30 | 158 | 95.5 ± 9.9 | 93.9 | 135 ± 2 | 135 | 81.16 ± 0.71 | 95.1 ± 14 | 89.012 ± 0.00099
CS(=O)(=O)c1ccc(C(O)C(CF)NC(=O)C(Cl)Cl)cc1 (centres undefined) [Florfenicol] | 118 ± 25 | 118 | 89.5 ± 2.1 | 101 | 114 ± 8.4 | 116 | 102 ± 2.6 | 87.4 ± 18 | 99.1 ± 6.9
NC(CO)(CO)CO.O=C(c1ccccc1)c1ccc2n1CCC2C(=O)O (centres undefined) [Ketorolac tromethamine salt] | 123 ± 15 | 174 | 146 ± 70 | 102 | 122 ± 26 | 131 | 145.6 ± 0.93 | 130 ± 15 | 116 ± 4.2
CCCCCCCN(CC)CCCC(O)c1ccc(NS(C)(=O)=O)cc1.CCCCCCCN(CC)CCCC(O)c1ccc(NS(C)(=O)=O)cc1.O=C(O)C=CC(=O)O (centres undefined) [Ibutilide Fumarate] | 93.5 ± 15 | 121 | 105 ± 18 | 103 | 130 ± 10 | 117 | 96.8 ± 2 | 122 ± 3 | 128 ± 21
O=S(=O)([O-])CCSSCCS(=O)(=O)[O-].[Na+].[Na+] [Dimesna] | 111 ± 23 | 150 | 97 ± 6.5 | 103 | 122 ± 15 | 124 | 111 ± 8.6 | 128 ± 9.9 | 125 ± 12
